Assay outcomes: PubChem, several laboratories
ADAM17 inh = ADAM17 inhibition, QFRET primary screen; P78536; recombinant ADAM17, EDANS/DABCYL FRET peptide cleavage; inhibition, % at 6.95 µM; 370,000 tested, 0.83% active;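 active = inhibition above the mean of compounds lying between control limits plus 3 SD, set per campaign, cut at about 8.5% in these data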
PLC-gamma1 inh = inhibitors of human phospholipase C gamma1 | P19174 | purified PLC-gamma1, fluorogenic substrate, fluorescence | inhibition, % at 12.2 µM | 370,000 tested, 0.84% active; in the data active = inhibition above about 9.5%
ADAM10 inh = inhibits human ADAM10; O14672; 370,000 tested, 0.62% active; inhibition, % at 7 µM; AID 720582; recombinant ADAM10, EDANS/DABCYL FRET peptide cleavage, 3 h;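 active = inhibition above a per-campaign cutoff equal to the mean of compounds falling between control-based bounds plus 3 SD, cut at about 20% in these data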
Target sequence (O14672 214-748 limits assumed): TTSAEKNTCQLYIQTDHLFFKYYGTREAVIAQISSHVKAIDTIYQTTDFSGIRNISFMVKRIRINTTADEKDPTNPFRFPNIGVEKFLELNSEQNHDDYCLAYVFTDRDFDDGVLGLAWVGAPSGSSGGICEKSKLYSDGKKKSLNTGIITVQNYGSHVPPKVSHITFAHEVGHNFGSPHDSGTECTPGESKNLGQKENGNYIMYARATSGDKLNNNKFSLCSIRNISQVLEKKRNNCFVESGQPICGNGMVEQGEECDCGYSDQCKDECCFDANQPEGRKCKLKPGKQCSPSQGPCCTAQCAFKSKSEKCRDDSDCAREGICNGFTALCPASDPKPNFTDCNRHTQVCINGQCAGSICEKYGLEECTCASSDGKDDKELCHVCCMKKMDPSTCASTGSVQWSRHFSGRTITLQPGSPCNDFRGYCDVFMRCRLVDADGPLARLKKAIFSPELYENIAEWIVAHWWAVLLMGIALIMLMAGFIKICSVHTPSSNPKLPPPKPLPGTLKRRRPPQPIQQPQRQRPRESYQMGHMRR
Rce1 inhib = blocks yeast Ras-converting enzyme; 290,000 tested, 0.27% active; Q03530; yeast membranes, quenched prenylated peptide cleavage fluorescence; calls only;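 active = fall in fluorescence gain of 50% or more versus controls, with final raw signal at or below 3038400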
PLCb3 inh = inhibitors of human phospholipase C beta3 | inhibition, % at 12.2 µM | 370,000 tested, 0.18% active | Q01970 | AID 720704 | Purified PLC-beta3, fluorogenic substrate, fluorescence; in the data active = inhibition above about 11%
ADAM10 counter = inhibits human ADAM10 in ADAM17 exosite counter-screen; shares compounds with ADAM17 inh; recombinant ADAM10, EDANS/DABCYL FRET peptide cleavage, 3 h; inhibition, % at 6.95 µM; 2,900 tested, 47% active;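 active = mean inhibition over the triplicate runs exceeds the activity threshold set in the earlier primary screen, cut at about 20% in these data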
ADAM17 confirm = human ADAM17 inhibition, confirmation | shares compounds with ADAM17 inh | recombinant ADAM17, EDANS/DABCYL QFRET peptide cleavage | inhibition, % at 6.95 µM | 2,900 tested, 65% active | AID 743257;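 active = mean inhibition across replicates above the hit cutoff set in the primary screen, cut at about 8.5% in these data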
Hits are given with their value; 0 = inactive; ? = inconclusive; - = no result given. Sampled rows, rich in hits. Any-hit rate of the full collection: about 2.1%.

SMILES | ADAM17 inh | PLC-gamma1 inh | ADAM10 inh | Rce1 inhib | PLCb3 inh | ADAM10 counter | ADAM17 confirm
CC(=O)Nc1ccc(NC(=O)c2cc(-c3cc(C)cc(C)c3O)n[nH]2)cc1 | 0 | 0 | 0 | 0 | 0 | - | -
CCN=C1NC(CCc2ccccc2)C(C(=O)OC)=C(C)N1Cc1ccccc1C(F)(F)F (stereo unspecified) | 0 | 0 | 0 | - | 0 | - | -
CC(=O)c1cccc(NC(=O)C2CCCC2)c1 | 9.5 | 0 | 0 | 0 | 0 | 0 | 0
COC(=O)c1cc2c(c3c4cc(C)ccc4n(S(=O)(=O)c4ccc(C)cc4)c13)C(=O)N(Cc1ccccc1OC)C2 | 0 | 0 | 0 | - | 0 | - | -
COc1coc(C(O)C[N+](=O)[O-])cc1=O (stereo unspecified) | 0 | 0 | 0 | - | 0 | - | -
c1ccc(-c2nnc(-c3c[nH]c4ccccc34)nc2-c2ccccc2)cc1 | 8.7 | 0 | 0 | 0 | 0 | 0 | 8.8
CCC(=O)N(CCC(c1ccccc1)c1ccco1)Cc1cccs1 (stereo unspecified) | 9.8 | 0 | 0 | 0 | 0 | 0 | 0
COC(=O)C1CCc2c(ccc3c2CCCC3)C1=O (stereo unspecified) | 0 | 0 | 0 | - | 0 | - | -
C[C@H]1CN([C@@H](C)CO)C(=O)c2cc(Br)cnc2O[C@H]1CN(C)C(=O)c1cccnc1 | 0 | 0 | 0 | - | 0 | - | -
CCCCNS(=O)(=O)c1ccc(NC(=O)C(Sc2ccccc2)c2ccccc2)cc1 (stereo unspecified) | 17.3 | 0 | 37.6 | 0 | 0 | 46.3 | 27.2
CCc1ccc(CCNC(=O)OC2CC3CC2[C@H]2CCCCN2[C@H]3Cc2ccccc2)cc1 (stereo partly specified) | 0 | 0 | 0 | - | 0 | - | -
COc1cc(-c2nc(-c3ccc4c(c3)-c3ccccc3S4(=O)=O)c(-c3ccccc3)[nH]2)cc(OC)c1O | 8.8 | 0 | 0 | 0 | 0 | 0 | 14.1
O=C(N/N=C/c1cn(-c2cccs2)nc1-c1ccccc1)c1ccc(O)cc1 | 0 | 0 | 0 | 0 | 0 | - | -
O=C(N/C(=C\c1ccc(Br)cc1)C(=O)N1CCOCC1)c1ccc([N+](=O)[O-])cc1 | 0 | 0 | 0 | 0 | 0 | - | -
CCOc1cc(CNCCO)cc(Br)c1OCc1ccc(Cl)cc1 | 12.0 | 0 | 0 | 0 | 0 | 0 | 0
Cc1ccc(S(=O)(=O)N2CCOC2CNC(=O)C(=O)NCCCc2ccccc2)cc1 (stereo unspecified) | 9.3 | 0 | 0 | 0 | 0 | 22 | 21
COc1ccc(-c2csc(NC(=O)C3COc4ccccc4O3)n2)cc1OC (stereo unspecified) | 8.9 | 0 | 0 | 0 | 0 | 0 | 10
CN(C(=O)c1cccc(NC(=O)Cc2ccc(NC(=O)C3CCN(S(=O)(=O)c4cccc([N+](=O)[O-])c4)CC3)cc2)c1)C1CCCC1 | 0 | 0 | 0 | - | 0 | - | -
S=c1[nH]nc(C2CCCCC2)n1/N=C/C(Cl)=C\c1ccccc1 | 0 | 0 | 0 | 0 | 0 | - | -
COC(=O)[C@]12C[C@H](CC(=O)NCc3cccs3)C(=O)N(Cc3ccc(Cl)cc3Cl)C1=C[C@H](C(C)C)O[C@@H]2C1CC1 | 0 | 0 | 0 | - | 0 | - | -
O=[N+]([O-])c1ccc(Nc2ccc(F)cc2)nc1 | 10 | 0 | 0 | 0 | 0 | 0 | 0
Cc1cc(SCC(=O)Nc2cccc(S(N)(=O)=O)c2)c(C)cc1Br | 0 | 0 | 0 | 0 | 0 | - | -
S=c1[nH]nc(C2CCCCC2)n1/N=C/C=C/c1ccccc1 | 9.2 | 0 | 0 | 0 | 0 | 0 | 11.1
Cc1cccc(OCc2nnc(SCC(=O)Nc3cccc(C(=O)N4CCOCC4)c3)n2C)c1C | 10 | 0 | 0 | 0 | 0 | 0 | 0
NC(=O)c1ccc(NC(=O)c2ccc(COc3ccccc3Br)cc2)cc1 | 0 | 0 | 0 | - | 0 | - | -
SMILES | ADAM17 inh | PLC-gamma1 inh | ADAM10 inh | Rce1 inhib | PLCb3 inh | ADAM10 counter | ADAM17 confirm
C=CCc1c(C)nc(-c2ccccc2)nc1Nc1ccccc1O | 10.1 | 0 | 0 | 0 | 0 | 29.1 | 16.9
COc1ccc2c(c1)c1ncn(CCN3CCNCC3)c(=O)c1n2C | 0 | 0 | 0 | ? | 0 | - | -
O=C(CNC(=O)c1ccccc1F)N/N=C/c1cc(Br)ccc1OCc1ccccc1 | 8.8 | 0 | 0 | 0 | 0 | 31.8 | 15.3
CCC(C)[C@H]1CNC(=S)N1CCc1cccc2ccccc12 (stereo partly specified) | 12.7 | 0 | 0 | 0 | 0 | 0 | 0
CN1CCCCC(NC(=O)c2cccc(F)c2)C1=O (stereo unspecified) | 0 | 0 | 0 | - | 0 | - | -
COc1ccc(NS(=O)(=O)c2ccc3nc(COc4ccc(Cl)c(C)c4)[nH]c3c2)cc1 | 13 | 0 | 0 | 0 | 0 | 27 | 19
FC(F)(F)c1ccc(C2[C@H]3CN(Cc4ccc(-c5ccccc5)cc4)[C@H](c4ccccc4)C34CC2(c2ccccc2)C4)cc1 (stereo partly specified) | 0 | 0 | 0 | 0 | 0 | - | -
O=C(c1ccc(COc2ccccc2Br)o1)N1N=C(C(F)F)CC1(O)C(F)F (stereo unspecified) | 0 | 0 | 0 | 0 | 0 | - | -
CC(=O)c1cccc(-c2ccnc3c2CC(C(=O)Nc2cccc(Oc4ccccc4)c2)O3)c1 (stereo unspecified) | 9.4 | 0 | 0 | - | 0 | 24.5 | 9.9
O=C(Nc1ccc2c(c1)OCCO2)C(C1CC1)N1CCN(c2ccc(C(F)(F)F)cn2)CC1 (stereo unspecified) | 8.8 | 0 | 0 | - | 0 | 0 | 10.8
Cc1cc(Cl)ccc1OCC(=O)OCC(=O)Nc1ccc(F)c([N+](=O)[O-])c1 | 9.0 | 0 | 0 | - | 0 | 42.7 | 18.0
Cc1nc2nc(C)c(NS(=O)(=O)c3ccc4c(c3)CCCC4)c(=O)n2[nH]1 | 0 | 0 | 0 | 0 | 0 | - | -
COc1ccc(-c2oc3ncnc(NCCCN(C)C)c3c2-c2ccc(OC)cc2)cc1 | 0 | 0 | 0 | ? | 0 | - | -
Cc1cc(NC(=O)CSc2cc(Cl)ccc2Cl)n(-c2ccccc2)n1 | 9.2 | 0 | 0 | 0 | 0 | 0 | 0
N#Cc1c(NC(=O)COC(=O)C2CC3C=CC2C3)oc(-c2ccccc2)c1-c1ccccc1 (stereo unspecified) | 8.9 | 0 | 0 | 0 | 0 | 0 | 0
COc1ccc(-c2cc(C(=O)Nc3ccc(Br)cc3)no2)cc1 | 0 | 0 | 0 | 0 | 0 | - | -
Cc1ccc(Cn2c(=O)c3c(nc4n3CCCN4Cc3ccccc3)n(C)c2=O)cc1 | 10 | 0 | 0 | 0 | 0 | 0 | 0
CCOc1ccc(-n2c(SCC(=O)c3ccc4ccccc4c3)nnc2-c2ccco2)cc1 | 0 | 0 | 0 | - | 0 | - | -
c1ccc(-c2cccc(CNc3nc(-c4ccccn4)nnc3-c3ccccc3)c2)cc1 | 9.0 | 0 | 0 | - | 0 | 0 | 0
Cn1ccnc1COc1ccc(/C=N/O)cc1 | 0 | 0 | 0 | 0 | 0 | - | -
O=C1CC(NS(=O)(=O)c2cccnc2)CN1c1ccc(Cl)cc1 (stereo unspecified) | 0 | 0 | 0 | 0 | 0 | - | -
